{"source": "paper PMC12820563", "about": "“FoxP3 forms a head-to-head dimer in vivo and stabilizes its multimerization on adjacent microsatellites”", "note": "Over roughly 16,000 sequences, “rpm ratio (pull-down/input)” has its median near 0.5; the highest 2% begin near 5.5. The sample holds the highest values, similar sequences and a random draw of the others, so the mix is not that of the screen."}
{"target": "T1, MBP-FoxP3dN (Mus musculus, UniProt Q99JB6 188-423)", "T1 sequence": "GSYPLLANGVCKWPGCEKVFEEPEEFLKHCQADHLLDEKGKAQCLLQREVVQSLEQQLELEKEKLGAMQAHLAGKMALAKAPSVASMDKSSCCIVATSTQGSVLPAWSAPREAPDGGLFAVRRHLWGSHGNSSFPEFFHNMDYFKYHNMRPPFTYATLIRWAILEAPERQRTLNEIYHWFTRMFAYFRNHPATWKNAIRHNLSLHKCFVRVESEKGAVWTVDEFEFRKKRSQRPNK", "assay": "PD-seq (MBP pull-down with sequencing); 20 mM Tris-HCl pH 7.5, 100 mM NaCl, 1.5 mM MgCl2, 0.4 uM protein, 0.1 uM dsDNA library, 30 min, room temperature, amylose pull-down; high values mean tight binding", "conditions": "protein: recombinant; tags: His6-MBP; chain copies: 2; dsDNA, one strand shown", "procedure,_shortened": "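His6-MBP-tagged mouse FoxP3 or FoxP1 fragment lacking the N-terminus, expressed in E. coli, was mixed at 0.4 µM with 0.1 µM Klenow-filled double-stranded degenerate DNA library. Incubation was 30 min at room temperature in Tris pH 7.5 buffer with NaCl and MgCl2. Complexes were caught on amylose resin and washed three times; DNA was released with proteinase K, PCR-barcoded and Illumina-sequenced. Binding is reads-per-million enrichment, pull-down over input, with replicates pooled.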"}
{"sequence": "GATGATTGTTCTCCCAGCTGATGAATTGGCGGTATCGAGTAAACAAATTTTCCTAATCTTTCTGTTCAAGCGCCATCTAC", "binding signal": "0.566 RPM ratio (pull-down/input)"}
{"sequence": "GATGATTGTTCTCCCAGCTGATGAATTTATTCTATCGAGTAAACAAATTTTCCTAATCTTTCTGTTCAAGCGCCATCTAC", "binding signal": "0.549 RPM ratio (pull-down/input)"}
{"sequence": "GATGATTGTTCTCCCAGCTGATGAATTCGTTTTTTCGAGTAAACAAATTTTCCTAATCTTTCTGTTCAAGCGCCATCTAC", "binding signal": "2.58 RPM ratio (pull-down/input)"}
{"sequence": "GATGATTGTTCTCCCAGCTGATGAATTACAGCCGTCGAGTAAACAAATTTTCCTAATCTTTCTGTTCAAGCGCCATCTAC", "binding signal": "0.412 RPM ratio (pull-down/input)"}
{"sequence": "GATGATTGTTCTCCCAGCTGATGAATTCGGACCATCGAGTAAACAAATTTTCCTAATCTTTCTGTTCAAGCGCCATCTAC", "binding signal": "0.399 RPM ratio (pull-down/input)"}
{"sequence": "GATGATTGTTCTCCCAGCTGATGAATTAAGACGGTCGAGTAAACAAATTTTCCTAATCTTTCTGTTCAAGCGCCATCTAC", "binding signal": "0.236 RPM ratio (pull-down/input)"}
{"sequence": "GATGATTGTTCTCCCAGCTGATGAATTTTTGACCTCGAGTAAACAAATTTTCCTAATCTTTCTGTTCAAGCGCCATCTAC", "binding signal": "0.237 RPM ratio (pull-down/input)"}
{"sequence": "GATGATTGTTCTCCCAGCTGATGAATTTTCTCGCTCGAGTAAACAAATTTTCCTAATCTTTCTGTTCAAGCGCCATCTAC", "binding signal": "0.241 RPM ratio (pull-down/input)"}
{"sequence": "GATGATTGTTCTCCCAGCTGATGAATTTTATTGCTCGAGTAAACAAATTTTCCTAATCTTTCTGTTCAAGCGCCATCTAC", "binding signal": "2.06 RPM ratio (pull-down/input)"}
{"sequence": "GATGATTGTTCTCCCAGCTGATGAATTGCAACCATCGAGTAAACAAATTTTCCTAATCTTTCTGTTCAAGCGCCATCTAC", "binding signal": "4.48 RPM ratio (pull-down/input)"}
{"sequence": "GATGATTGTTCTCCCAGCTGATGAATTATTAGGTTCGAGTAAACAAATTTTCCTAATCTTTCTGTTCAAGCGCCATCTAC", "binding signal": "0.47 RPM ratio (pull-down/input)"}
{"sequence": "GATGATTGTTCTCCCAGCTGATGAATTCAGACATTCGAGTAAACAAATTTTCCTAATCTTTCTGTTCAAGCGCCATCTAC", "binding signal": "0.869 RPM ratio (pull-down/input)"}
{"sequence": "GATGATTGTTCTCCCAGCTGATGAATTCCCCCACTCGAGTAAACAAATTTTCCTAATCTTTCTGTTCAAGCGCCATCTAC", "binding signal": "0.253 RPM ratio (pull-down/input)"}
{"sequence": "GATGATTGTTCTCCCAGCTGATGAATTGAATAGCTCGAGTAAACAAATTTTCCTAATCTTTCTGTTCAAGCGCCATCTAC", "binding signal": "0.346 RPM ratio (pull-down/input)"}
{"sequence": "GATGATTGTTCTCCCAGCTGATGAATTTGGTGGCTCGAGTAAACAAATTTTCCTAATCTTTCTGTTCAAGCGCCATCTAC", "binding signal": "1.09 RPM ratio (pull-down/input)"}
{"sequence": "GATGATTGTTCTCCCAGCTGATGAATTGGCGCATTCGAGTAAACAAATTTTCCTAATCTTTCTGTTCAAGCGCCATCTAC", "binding signal": "6.97 RPM ratio (pull-down/input)"}
{"sequence": "GATGATTGTTCTCCCAGCTGATGAATTAGCACTTTCGAGTAAACAAATTTTCCTAATCTTTCTGTTCAAGCGCCATCTAC", "binding signal": "0.435 RPM ratio (pull-down/input)"}
{"sequence": "GATGATTGTTCTCCCAGCTGATGAATTATGAATGTCGAGTAAACAAATTTTCCTAATCTTTCTGTTCAAGCGCCATCTAC", "binding signal": "1.04 RPM ratio (pull-down/input)"}
{"sequence": "GATGATTGTTCTCCCAGCTGATGAATTAAGCATTTCGAGTAAACAAATTTTCCTAATCTTTCTGTTCAAGCGCCATCTAC", "binding signal": "6.1 RPM ratio (pull-down/input)"}
{"sequence": "GATGATTGTTCTCCCAGCTGATGAATTTGTGCTCTCGAGTAAACAAATTTTCCTAATCTTTCTGTTCAAGCGCCATCTAC", "binding signal": "2.89 RPM ratio (pull-down/input)"}
{"sequence": "GATGATTGTTCTCCCAGCTGATGAATTTGCTTGGTCGAGTAAACAAATTTTCCTAATCTTTCTGTTCAAGCGCCATCTAC", "binding signal": "5.74 RPM ratio (pull-down/input)"}
{"sequence": "GATGATTGTTCTCCCAGCTGATGAATTTTGTGTCTCGAGTAAACAAATTTTCCTAATCTTTCTGTTCAAGCGCCATCTAC", "binding signal": "4.27 RPM ratio (pull-down/input)"}
{"sequence": "GATGATTGTTCTCCCAGCTGATGAATTTGTATTTTCGAGTAAACAAATTTTCCTAATCTTTCTGTTCAAGCGCCATCTAC", "binding signal": "4.85 RPM ratio (pull-down/input)"}
{"sequence": "GATGATTGTTCTCCCAGCTGATGAATTCTTTGTCTCGAGTAAACAAATTTTCCTAATCTTTCTGTTCAAGCGCCATCTAC", "binding signal": "0.413 RPM ratio (pull-down/input)"}
{"sequence": "GATGATTGTTCTCCCAGCTGATGAATTTGATGAGTCGAGTAAACAAATTTTCCTAATCTTTCTGTTCAAGCGCCATCTAC", "binding signal": "0.974 RPM ratio (pull-down/input)"}
{"sequence": "GATGATTGTTCTCCCAGCTGATGAATTTTGCGTATCGAGTAAACAAATTTTCCTAATCTTTCTGTTCAAGCGCCATCTAC", "binding signal": "3.74 RPM ratio (pull-down/input)"}
{"sequence": "GATGATTGTTCTCCCAGCTGATGAATTCCAGTAATCGAGTAAACAAATTTTCCTAATCTTTCTGTTCAAGCGCCATCTAC", "binding signal": "0.477 RPM ratio (pull-down/input)"}
{"sequence": "GATGATTGTTCTCCCAGCTGATGAATTGTGCAATTCGAGTAAACAAATTTTCCTAATCTTTCTGTTCAAGCGCCATCTAC", "binding signal": "6.39 RPM ratio (pull-down/input)"}
{"sequence": "GATGATTGTTCTCCCAGCTGATGAATTGCCGCATTCGAGTAAACAAATTTTCCTAATCTTTCTGTTCAAGCGCCATCTAC", "binding signal": "7.28 RPM ratio (pull-down/input)"}
{"sequence": "GATGATTGTTCTCCCAGCTGATGAATTCGAACTTTCGAGTAAACAAATTTTCCTAATCTTTCTGTTCAAGCGCCATCTAC", "binding signal": "0.271 RPM ratio (pull-down/input)"}
{"sequence": "GATGATTGTTCTCCCAGCTGATGAATTGTGCGTCTCGAGTAAACAAATTTTCCTAATCTTTCTGTTCAAGCGCCATCTAC", "binding signal": "6.12 RPM ratio (pull-down/input)"}
{"sequence": "GATGATTGTTCTCCCAGCTGATGAATTTGTGCGTTCGAGTAAACAAATTTTCCTAATCTTTCTGTTCAAGCGCCATCTAC", "binding signal": "3.7 RPM ratio (pull-down/input)"}
{"sequence": "GATGATTGTTCTCCCAGCTGATGAATTACGTTGCTCGAGTAAACAAATTTTCCTAATCTTTCTGTTCAAGCGCCATCTAC", "binding signal": "1.14 RPM ratio (pull-down/input)"}
{"sequence": "GATGATTGTTCTCCCAGCTGATGAATTTGTTTGTTCGAGTAAACAAATTTTCCTAATCTTTCTGTTCAAGCGCCATCTAC", "binding signal": "7.56 RPM ratio (pull-down/input)"}
{"sequence": "GATGATTGTTCTCCCAGCTGATGAATTTAGGGCTTCGAGTAAACAAATTTTCCTAATCTTTCTGTTCAAGCGCCATCTAC", "binding signal": "0.514 RPM ratio (pull-down/input)"}
{"sequence": "GATGATTGTTCTCCCAGCTGATGAATTTATACCTTCGAGTAAACAAATTTTCCTAATCTTTCTGTTCAAGCGCCATCTAC", "binding signal": "0.85 RPM ratio (pull-down/input)"}
{"sequence": "GATGATTGTTCTCCCAGCTGATGAATTAAGCCATTCGAGTAAACAAATTTTCCTAATCTTTCTGTTCAAGCGCCATCTAC", "binding signal": "4.08 RPM ratio (pull-down/input)"}
{"sequence": "GATGATTGTTCTCCCAGCTGATGAATTAGTAGTTTCGAGTAAACAAATTTTCCTAATCTTTCTGTTCAAGCGCCATCTAC", "binding signal": "1.93 RPM ratio (pull-down/input)"}
{"sequence": "GATGATTGTTCTCCCAGCTGATGAATTTATTCTTTCGAGTAAACAAATTTTCCTAATCTTTCTGTTCAAGCGCCATCTAC", "binding signal": "0.542 RPM ratio (pull-down/input)"}
{"sequence": "GATGATTGTTCTCCCAGCTGATGAATTTCTGGTGTCGAGTAAACAAATTTTCCTAATCTTTCTGTTCAAGCGCCATCTAC", "binding signal": "0.353 RPM ratio (pull-down/input)"}
{"sequence": "GATGATTGTTCTCCCAGCTGATGAATTCTGTATGTCGAGTAAACAAATTTTCCTAATCTTTCTGTTCAAGCGCCATCTAC", "binding signal": "4.95 RPM ratio (pull-down/input)"}
{"sequence": "GATGATTGTTCTCCCAGCTGATGAATTTACGTCGTCGAGTAAACAAATTTTCCTAATCTTTCTGTTCAAGCGCCATCTAC", "binding signal": "0.839 RPM ratio (pull-down/input)"}
{"sequence": "GATGATTGTTCTCCCAGCTGATGAATTCGCAGCTTCGAGTAAACAAATTTTCCTAATCTTTCTGTTCAAGCGCCATCTAC", "binding signal": "0.653 RPM ratio (pull-down/input)"}
{"sequence": "GATGATTGTTCTCCCAGCTGATGAATTCTATTTATCGAGTAAACAAATTTTCCTAATCTTTCTGTTCAAGCGCCATCTAC", "binding signal": "6.6 RPM ratio (pull-down/input)"}
{"sequence": "GATGATTGTTCTCCCAGCTGATGAATTTCTGCATTCGAGTAAACAAATTTTCCTAATCTTTCTGTTCAAGCGCCATCTAC", "binding signal": "6.35 RPM ratio (pull-down/input)"}
{"sequence": "GATGATTGTTCTCCCAGCTGATGAATTGTGCTGTTCGAGTAAACAAATTTTCCTAATCTTTCTGTTCAAGCGCCATCTAC", "binding signal": "3.6 RPM ratio (pull-down/input)"}
{"sequence": "GATGATTGTTCTCCCAGCTGATGAATTTCGGGCCTCGAGTAAACAAATTTTCCTAATCTTTCTGTTCAAGCGCCATCTAC", "binding signal": "0.404 RPM ratio (pull-down/input)"}
{"sequence": "GATGATTGTTCTCCCAGCTGATGAATTGACTCTCTCGAGTAAACAAATTTTCCTAATCTTTCTGTTCAAGCGCCATCTAC", "binding signal": "0.425 RPM ratio (pull-down/input)"}
{"sequence": "GATGATTGTTCTCCCAGCTGATGAATTCCAGTGGTCGAGTAAACAAATTTTCCTAATCTTTCTGTTCAAGCGCCATCTAC", "binding signal": "0.415 RPM ratio (pull-down/input)"}
{"sequence": "GATGATTGTTCTCCCAGCTGATGAATTAAAAATTTCGAGTAAACAAATTTTCCTAATCTTTCTGTTCAAGCGCCATCTAC", "binding signal": "0.202 RPM ratio (pull-down/input)"}
{"sequence": "GATGATTGTTCTCCCAGCTGATGAATTTTGTTACTCGAGTAAACAAATTTTCCTAATCTTTCTGTTCAAGCGCCATCTAC", "binding signal": "3.84 RPM ratio (pull-down/input)"}
{"sequence": "GATGATTGTTCTCCCAGCTGATGAATTGATAATCTCGAGTAAACAAATTTTCCTAATCTTTCTGTTCAAGCGCCATCTAC", "binding signal": "0.411 RPM ratio (pull-down/input)"}
{"sequence": "GATGATTGTTCTCCCAGCTGATGAATTCGTGGTTTCGAGTAAACAAATTTTCCTAATCTTTCTGTTCAAGCGCCATCTAC", "binding signal": "1.35 RPM ratio (pull-down/input)"}
